Results on 33 compounds are retold here after PubChem BioAssay (NCATS).

The source made the active and inactive calls. Calls come from the whole dose curve.

One assay in a line: qHTS drug screen for cell cycle checkpoint inhibitors in PARPi-resistant BRCA-mutant ovarian cancer cell lines. (AID 1963452). The settings on record: PEO1/OlaR viability, CellTiter-Glo luminescence, 96 h; stronger effect = lower value. The gist of the method: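 PEO1, PEO4 and PEO1/OlaR ovarian cancer cells, 600 per well, exposed 96 h at 37C to a dilution series. Viability read by CellTiter-Glo luminescence, normalized to DMSO and empty wells; activity summarized as Z-AUC.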
Regarding `CCn1c(-c2nonc2N)nc2c(C#CC(C)(C)O)ncc(OC[C@H]3CCCNC3)c21`, the Z-AUC is 1.22 (inactive).
Same read-out and setting: then `CCC(=O)N[C@H]1CC[C@H](C(=O)N(C)c2ccc(-c3nc4ccccc4o3)cc2)C1`, with -0.0495 (inactive); and `OC[C@H](Cc1ccccc1)Nc1nc(Oc2ccc3c(c2)CCC3)nc2c1ncn2Cc1ccc(-c2ccccc2)cc1`, with 0.712 (inactive); and `O=C(Nc1ccc(F)c(C(F)(F)F)c1)Nc1nnc(-c2ccncc2)s1`, with -0.226 (inactive).
Same read-out and setting: then `Nc1ncnc2nc(-c3ccc(N4CCOCC4)nc3)cc(-c3cccc(Br)c3)c12`, with 0.819 (inactive); and `COc1ccc(CCN2CCN(CCCc3ccccc3)CC2)cc1OC`, with -0.614 (inactive); and `CN([C@@H](Cc1ccc(OS(=O)(=O)c2cccc3cnccc23)cc1)C(=O)N1CCN(c2ccccc2)CC1)S(=O)(=O)c1cccc2cnccc12`, with 1.57 (inactive).
As to `Cc1cc([C@@H](C)Nc2ccccc2C(=O)O)c2nc(N3CCOCC3)cc(=O)n2c1`, the Z-AUC was 0.266 (inactive).
On the same count and under the same terms, then `COc1ccc(C2=N[C@H](c3ccc(Cl)cc3)[C@H](c3ccc(Cl)cc3)N2C(=O)N2CCNC(=O)C2)c(OC(C)C)c1`, with 0.858 (inactive); and `CC1(C)Cc2c(-c3ccccc3)c(-c3ccc(Cl)cc3)c(CC(=O)O)n2C1`, with 0.0211 (inactive); and `Cc1ccc(NC(=O)c2cccc(C(C)(C)C#N)c2)cc1Nc1ccc2ncn(C)c(=O)c2c1`, with 0.851 (inactive).
Same read-out and setting: then `COc1cc2nccc(Oc3ccc(NC(=O)NC4CC4)c(Cl)c3)c2cc1C(N)=O`, with -1.2 (inactive); and `CC1(C)CNc2cc(NC(=O)c3cccnc3NCc3ccncc3)ccc21`, with 1.35 (inactive).
On the same count and under the same terms, the result for `CCc1cc(Nc2nccc(-c3c(-c4ccc(OC)c(C(=O)Nc5c(F)cccc5F)c4)nc4ccccn34)n2)c(OC)cc1N1CCC(N2CCN(S(C)(=O)=O)CC2)CC1` reads -0.4 (inactive).
As for `CCCS(=O)(=O)Nc1ccc(F)c(C(=O)c2c[nH]c3ncc(Cl)cc23)c1F`, the Z-AUC was -0.11 (inactive).
Still for that read-out and setting: the result for `Cc1c(CCOc2ccc(C(=O)O)cc2)c2cc(Cl)ccc2n1C(c1ccccc1)c1ccccc1` reads 0.749 (inactive).
On to `C[C@]1(c2nc3c(C(N)=O)cccc3[nH]2)CCCN1`, for which the Z-AUC is 0.745 (inactive).
Same read-out and setting: the result for `COCCNCCCn1c(C(=O)CF)c(-c2ccc(C)cc2)c2c(N)ncnc21` reads 0.937 (inactive); that for `COc1ccc(-c2ccc3c(N4CCOCC4)nc(N4C[C@@H](C)O[C@@H](C)C4)nc3n2)cc1CO`, 1.56 (inactive); that for `CNCc1ccc(-c2[nH]c3cc(F)cc4c3c2CCNC4=O)cc1`, 0.567 (inactive).
As for `CCN(c1ccccc1)c1cc(NC)[n+](C)c(C)n1`, the Z-AUC was 1.35 (inactive).
Same read-out and setting: the result for `C/C(=C\C(=O)Nc1ccccc1C(=O)O)c1ccc2ccccc2c1` reads 0.258 (inactive).
On the same count and under the same terms, then `C[C@H](NC(=O)Cc1cc(F)cc(F)c1)C(=O)N[C@@H]1C(=O)N(C)c2ccccc2-c2ccccc21`, with -0.379 (inactive); and `CN(C(=O)c1ccc(F)cc1C(F)(F)F)C1CCN(c2nnc(-c3ccnn3C)c3ccccc23)CC1`, with -0.541 (inactive).
With `Cc1cccc(-c2nn(C(=S)Nc3ccccc3)cc2-c2ccnc3ccccc23)n1`, the Z-AUC is 0.884 (inactive).
Same read-out and setting: then `C[C@]12CCC(=O)C=C1CC[C@@H]1[C@@H]2[C@@H](O)C[C@@]2(C)[C@H]1CC[C@]2(O)C(=O)CO`, with 0.00041 (inactive); and `COc1ccc(COc2cc3oc(=O)c4cc(C(C)O)ccc4c3cc2OC)cc1` (centres undefined), with 1.06 (inactive).
Regarding `CS(=O)(=O)c1ccc(C(=O)Nc2ccc(Cl)c(-c3ccccn3)c2)c(Cl)c1`, the Z-AUC is 0.211 (inactive).
Same read-out and setting: then `CCOc1cc(N2CCC(O)CC2)ccc1Nc1ncc2c(n1)N(C)c1ccccc1C(=O)N2C`, with -0.264 (inactive).
Same read-out and setting: the result for `CCC(C)(C)C(=O)O[C@H]1C[C@@H](C)C=C2C=C[C@H](C)[C@H](CC[C@@H]3C[C@@H](O)CC(=O)O3)[C@H]21` reads 1.29 (inactive); that for `CC[C@H](Nc1ncnc2nc[nH]c12)c1nc2cccc(F)c2c(=O)n1-c1ccccc1`, 0.714 (inactive).

Still in this assay, the particulars now being: PEO1/OlaR viability, CellTiter-Glo luminescence, 96 h; measured here: PEO1 parental Z-AUC; stronger effect = lower value.
Turning to `CCn1c(-c2nonc2N)nc2c(C#CC(C)(C)O)ncc(OC[C@H]3CCCNC3)c21`, the Z-AUC was 0.92.
For the compound `CCC(=O)N[C@H]1CC[C@H](C(=O)N(C)c2ccc(-c3nc4ccccc4o3)cc2)C1`, the Z-AUC is -0.000542.
On the same count and under the same terms, then `OC[C@H](Cc1ccccc1)Nc1nc(Oc2ccc3c(c2)CCC3)nc2c1ncn2Cc1ccc(-c2ccccc2)cc1`, with 0.249; and `O=C(Nc1ccc(F)c(C(F)(F)F)c1)Nc1nnc(-c2ccncc2)s1`, with -0.821; and `Nc1ncnc2nc(-c3ccc(N4CCOCC4)nc3)cc(-c3cccc(Br)c3)c12`, with 1.06.
Turning to `COc1ccc(CCN2CCN(CCCc3ccccc3)CC2)cc1OC`, the Z-AUC is -0.141.
On the same count and under the same terms, then `CN([C@@H](Cc1ccc(OS(=O)(=O)c2cccc3cnccc23)cc1)C(=O)N1CCN(c2ccccc2)CC1)S(=O)(=O)c1cccc2cnccc12`, with 1.54.
On the same count and under the same terms, the result for `Cc1cc([C@@H](C)Nc2ccccc2C(=O)O)c2nc(N3CCOCC3)cc(=O)n2c1` reads 0.877.
The same measure, in the same setting: then `COc1ccc(C2=N[C@H](c3ccc(Cl)cc3)[C@H](c3ccc(Cl)cc3)N2C(=O)N2CCNC(=O)C2)c(OC(C)C)c1`, with 0.454; and `CC1(C)Cc2c(-c3ccccc3)c(-c3ccc(Cl)cc3)c(CC(=O)O)n2C1`, with 0.818.
Take `Cc1ccc(NC(=O)c2cccc(C(C)(C)C#N)c2)cc1Nc1ccc2ncn(C)c(=O)c2c1`: the Z-AUC turned out to be 0.186.
The same measure, in the same setting: the result for `COc1cc2nccc(Oc3ccc(NC(=O)NC4CC4)c(Cl)c3)c2cc1C(N)=O` reads 0.621; that for `CC1(C)CNc2cc(NC(=O)c3cccnc3NCc3ccncc3)ccc21`, 0.457.
Same read-out and setting: the result for `CCc1cc(Nc2nccc(-c3c(-c4ccc(OC)c(C(=O)Nc5c(F)cccc5F)c4)nc4ccccn34)n2)c(OC)cc1N1CCC(N2CCN(S(C)(=O)=O)CC2)CC1` reads -0.657; that for `COc1cc(F)c(F)c(Nc2ccc(I)cc2F)c1NS(=O)(=O)C1(C[C@H](O)CO)CC1`, -1.43.
The same measure, in the same setting: then `CCCS(=O)(=O)Nc1ccc(F)c(C(=O)c2c[nH]c3ncc(Cl)cc23)c1F`, with 0.791; and `Cc1c(CCOc2ccc(C(=O)O)cc2)c2cc(Cl)ccc2n1C(c1ccccc1)c1ccccc1`, with 1.16.
In the case of `C[C@]1(c2nc3c(C(N)=O)cccc3[nH]2)CCCN1`, the Z-AUC was determined as 0.586.
On the same count and under the same terms, then `COCCNCCCn1c(C(=O)CF)c(-c2ccc(C)cc2)c2c(N)ncnc21`, with 1.02.
On the same count and under the same terms, then `COc1ccc(-c2ccc3c(N4CCOCC4)nc(N4C[C@@H](C)O[C@@H](C)C4)nc3n2)cc1CO`, with 1.12.
Consider `CNCc1ccc(-c2[nH]c3cc(F)cc4c3c2CCNC4=O)cc1`, for which the Z-AUC turned out to be 0.569.
Same read-out and setting: then `CCN(c1ccccc1)c1cc(NC)[n+](C)c(C)n1`, with 1.27; and `C/C(=C\C(=O)Nc1ccccc1C(=O)O)c1ccc2ccccc2c1`, with 0.668.
The same measure, in the same setting: then `C[C@H](NC(=O)Cc1cc(F)cc(F)c1)C(=O)N[C@@H]1C(=O)N(C)c2ccccc2-c2ccccc21`, with -0.57; and `CN(C(=O)c1ccc(F)cc1C(F)(F)F)C1CCN(c2nnc(-c3ccnn3C)c3ccccc23)CC1`, with -0.599; and `CO[C@@H]1[C@H](N(C)C(=O)c2ccccc2)C[C@H]2O[C@]1(C)n1c3ccccc3c3c4c(c5c6ccccc6n2c5c31)C(=O)NC4`, with -1.27.
Turning to `Cc1cccc(-c2nn(C(=S)Nc3ccccc3)cc2-c2ccnc3ccccc23)n1`, the Z-AUC was determined as 0.402.
The same measure, in the same setting: then `C[C@]12CCC(=O)C=C1CC[C@@H]1[C@@H]2[C@@H](O)C[C@@]2(C)[C@H]1CC[C@]2(O)C(=O)CO`, with 0.66; and `COc1ccc(COc2cc3oc(=O)c4cc(C(C)O)ccc4c3cc2OC)cc1` (centres undefined), with 0.636.
Consider `CS(=O)(=O)c1ccc(C(=O)Nc2ccc(Cl)c(-c3ccccn3)c2)c(Cl)c1`, for which the Z-AUC was -0.252.
In the case of `CCOc1cc(N2CCC(O)CC2)ccc1Nc1ncc2c(n1)N(C)c1ccccc1C(=O)N2C`, the Z-AUC amounted to 0.271.
Take `CCC(C)(C)C(=O)O[C@H]1C[C@@H](C)C=C2C=C[C@H](C)[C@H](CC[C@@H]3C[C@@H](O)CC(=O)O3)[C@H]21`: the Z-AUC was 1.6.
Same read-out and setting: the result for `CC[C@H](Nc1ncnc2nc[nH]c12)c1nc2cccc(F)c2c(=O)n1-c1ccccc1` reads 0.526.
